Measurements taken from PubChem BioAssay (EPA / NIEHS).
Inconclusive results are not listed. The source made the active and inactive calls. How the source made its calls, unless noted: active means hit-call score of the fitted dose curve at least 0.9, where 1 is the maximum; inactive means score below 0.9.

Key:
[1] = ATG_NFI_CIS: Attagene CIS-FACTORIAL HepG2 Assay for human Nuclear Factor I (NFI) (AID 2282989); conditions: HepG2 cis-regulatory reporter, NFI response element transcription; actives raise or lower the signal
Procedure, shortened: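 Transfected HepG2 liver cells, exposed 24 h, supplied total RNA for oligo(dT) reverse transcription and reporter-specific PCR. Labelled, HpaI-cut fragments were sized by capillary electrophoresis; DMSO set the baseline for bidirectional fitting.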

[2] = molecular target: Myc proto-oncogene protein (Homo sapiens) (UniProt P01106); assay: ATG_Myc_CIS: Attagene CIS-FACTORIAL HepG2 Assay for human Myelocytomatosis (Myc) Proto-Oncogene Transcription Factor (AID 2282990); conditions: HepG2, Attagene cis-reporter transcription factor activity; actives raise or lower the signal
Chain of Myc proto-oncogene protein (Homo sapiens) (P01106 whole entry, looked up): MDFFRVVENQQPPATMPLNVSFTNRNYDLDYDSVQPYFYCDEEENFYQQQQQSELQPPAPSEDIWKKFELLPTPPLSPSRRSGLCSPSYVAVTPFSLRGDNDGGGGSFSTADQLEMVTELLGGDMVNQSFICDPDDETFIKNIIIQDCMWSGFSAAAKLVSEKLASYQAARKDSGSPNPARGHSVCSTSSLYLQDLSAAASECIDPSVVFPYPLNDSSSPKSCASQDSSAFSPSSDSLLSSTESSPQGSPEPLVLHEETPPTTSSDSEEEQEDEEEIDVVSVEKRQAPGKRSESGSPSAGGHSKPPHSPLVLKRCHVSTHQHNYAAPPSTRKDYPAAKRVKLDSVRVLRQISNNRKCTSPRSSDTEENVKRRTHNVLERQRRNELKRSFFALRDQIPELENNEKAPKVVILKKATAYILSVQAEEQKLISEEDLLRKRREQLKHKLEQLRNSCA
Procedure, shortened: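 HepG2, transient MRTU transfection (cis promoters, endogenous TFs); 24 h dosing; TriZol RNA → oligo(dT) RT → PCR → 6-FAM primer extension → HpaI cut → CE. Bidirectional fit vs DMSO.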

[3] = ATG_NF_kB_CIS: Attagene CIS-FACTORIAL HepG2 Assay for human Nuclear Factor Kappa B (NF-kB) (AID 2282991); conditions: HepG2 Attagene cis-factorial NF-kB reporter mRNA; actives raise or lower the signal
Procedure, shortened: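 Fluorescence of labelled RT-PCR products separated by capillary electrophoresis gives reporter mRNA levels from transfected HepG2 cells exposed 24 h; values are fitted in both directions relative to DMSO.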

[4] = ATG_NRF2_ARE_CIS: Attagene CIS-FACTORIAL HepG2 Assay for human Nuclear Factor Erythroid 2 Related Factor 2 (NFR2) response to Antioxidant Response Elements (ARE) (AID 2282992); conditions: HepG2 Attagene ARE/NRF2 reporter, transcription factor activity; actives raise or lower the signal
Procedure, shortened: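 Cis-factorial assay: transfected HepG2 reporter library, 24 h dosing, mRNA readout via RT-PCR/CE; DMSO-referenced bidirectional analysis.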

[5] = ATG_Oct_MLP_CIS: Attagene CIS-FACTORIAL HepG2 Assay for human Octamer-Binding Transcription Factor (Oct) (AID 2282993); conditions: HepG2 Attagene cis-factorial Oct reporter, mRNA; actives raise or lower the signal
Procedure, shortened: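 Using HepG2 cells bearing transfected cis-reporter constructs, mRNA induction was read after 24 h by fluorescent RT-PCR and capillary electrophoresis, with DMSO defining baseline for gain- or loss-of-signal fits.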

[6] = molecular target: Cellular tumor antigen p53 (Homo sapiens) (UniProt P04637); assay: ATG_p53_CIS: Attagene CIS-FACTORIAL HepG2 Assay for human p53 Transcription Factor (AID 2282994); conditions: HepG2 p53 cis-element reporter, Attagene mRNA; actives raise or lower the signal
Chain of Cellular tumor antigen p53 (Homo sapiens) (P04637 whole entry, looked up): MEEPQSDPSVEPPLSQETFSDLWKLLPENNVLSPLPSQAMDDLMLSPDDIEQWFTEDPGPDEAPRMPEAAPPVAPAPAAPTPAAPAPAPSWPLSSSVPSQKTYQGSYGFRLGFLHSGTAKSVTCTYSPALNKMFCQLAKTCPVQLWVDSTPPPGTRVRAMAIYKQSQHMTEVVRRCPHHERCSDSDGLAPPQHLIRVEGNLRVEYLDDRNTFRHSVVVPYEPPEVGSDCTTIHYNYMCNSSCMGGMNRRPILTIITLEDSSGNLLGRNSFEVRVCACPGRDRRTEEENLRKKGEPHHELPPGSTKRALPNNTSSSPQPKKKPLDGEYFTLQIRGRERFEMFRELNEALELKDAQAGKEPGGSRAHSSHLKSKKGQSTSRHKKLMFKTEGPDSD
Procedure, shortened: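 Using HepG2 hepatoma cells carrying cis-acting multiplexed reporters, mRNA induction is detected after a 24 h exposure. Gain- and loss-of-signal responses are fitted relative to DMSO-treated cells.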

[7] = molecular target: human Peroxisome Proliferator-activated Receptor alpha (PPARa), PPARA (gene 5465) (UniProt Q07869); assay: ATG_PPARa_TRANS: Attagene TRANS-FACTORIAL HepG2 Assay for human Peroxisome Proliferator-activated Receptor alpha (PPARa) (AID 2283001; active means hit-call score of the fitted dose curve at least 0.9, where 1 is the maximum;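 on AC50: potency for gain of reporter signal over DMSO so agonist or activator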)
Chain of human Peroxisome Proliferator-activated Receptor alpha (PPARa), PPARA (gene 5465) (Q07869 whole entry, looked up, the tested form may be a part): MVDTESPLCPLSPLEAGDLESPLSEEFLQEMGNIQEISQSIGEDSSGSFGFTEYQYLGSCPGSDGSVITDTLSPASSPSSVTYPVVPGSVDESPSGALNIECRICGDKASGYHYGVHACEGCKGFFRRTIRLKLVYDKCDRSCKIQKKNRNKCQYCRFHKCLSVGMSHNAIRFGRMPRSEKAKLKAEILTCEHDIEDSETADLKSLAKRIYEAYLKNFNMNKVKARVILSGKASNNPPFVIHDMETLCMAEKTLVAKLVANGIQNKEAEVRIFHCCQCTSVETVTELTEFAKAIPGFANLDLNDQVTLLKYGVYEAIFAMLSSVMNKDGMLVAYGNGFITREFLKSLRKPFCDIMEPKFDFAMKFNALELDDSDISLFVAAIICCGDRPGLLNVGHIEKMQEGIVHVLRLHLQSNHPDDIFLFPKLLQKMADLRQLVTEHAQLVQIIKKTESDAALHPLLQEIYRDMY
Procedure, shortened: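 Reporter transcripts from GAL4-UAS units in transfected HepG2 were quantified 24 h after dosing. Detection used reverse transcription, PCR, fluorescent primer extension and capillary electrophoresis, with DMSO as baseline.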

[8] = molecular target: human Peroxisome Proliferator-activated Receptor delta (PPARd), PPARD (gene 5467) (UniProt Q03181); assay: ATG_PPARd_TRANS: Attagene TRANS-FACTORIAL HepG2 Assay for human Peroxisome Proliferator-activated Receptor delta (PPARd) (AID 2283002; active means hit-call score of the fitted dose curve at least 0.9, where 1 is the maximum)
Chain of human Peroxisome Proliferator-activated Receptor delta (PPARd), PPARD (gene 5467) (Q03181 whole entry, looked up, the tested form may be a part): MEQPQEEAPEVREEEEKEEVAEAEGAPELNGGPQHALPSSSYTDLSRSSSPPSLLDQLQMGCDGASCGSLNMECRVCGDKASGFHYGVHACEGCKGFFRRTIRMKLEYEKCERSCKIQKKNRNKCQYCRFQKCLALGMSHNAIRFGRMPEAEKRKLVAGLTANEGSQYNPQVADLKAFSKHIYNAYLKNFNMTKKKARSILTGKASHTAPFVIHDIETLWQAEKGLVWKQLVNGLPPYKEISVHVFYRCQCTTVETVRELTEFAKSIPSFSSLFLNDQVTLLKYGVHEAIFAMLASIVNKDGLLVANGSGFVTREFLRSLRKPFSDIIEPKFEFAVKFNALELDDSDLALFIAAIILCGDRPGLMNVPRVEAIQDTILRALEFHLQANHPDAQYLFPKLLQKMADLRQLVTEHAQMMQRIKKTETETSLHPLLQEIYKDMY
Procedure, shortened: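 Transient HepG2 transfection (multiple GAL4-UAS RTUs, chimeric receptor-Gal4); 24 h dosing; total RNA → oligo(dT) RT → PCR → 6-FAM primer extension → HpaI cut → CE. Positive direction vs DMSO.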

[9] = molecular target: human RAR-related Orphan Receptor beta (RORb), RORB (gene 6096) (UniProt Q92753); assay: ATG_RORb_TRANS: Attagene TRANS-FACTORIAL HepG2 Assay for human RAR-related Orphan Receptor beta (RORb) (AID 2283010; active means hit-call score of the fitted dose curve at least 0.9, where 1 is the maximum)
Chain of human RAR-related Orphan Receptor beta (RORb), RORB (gene 6096) (Q92753 whole entry, looked up, the tested form may be a part): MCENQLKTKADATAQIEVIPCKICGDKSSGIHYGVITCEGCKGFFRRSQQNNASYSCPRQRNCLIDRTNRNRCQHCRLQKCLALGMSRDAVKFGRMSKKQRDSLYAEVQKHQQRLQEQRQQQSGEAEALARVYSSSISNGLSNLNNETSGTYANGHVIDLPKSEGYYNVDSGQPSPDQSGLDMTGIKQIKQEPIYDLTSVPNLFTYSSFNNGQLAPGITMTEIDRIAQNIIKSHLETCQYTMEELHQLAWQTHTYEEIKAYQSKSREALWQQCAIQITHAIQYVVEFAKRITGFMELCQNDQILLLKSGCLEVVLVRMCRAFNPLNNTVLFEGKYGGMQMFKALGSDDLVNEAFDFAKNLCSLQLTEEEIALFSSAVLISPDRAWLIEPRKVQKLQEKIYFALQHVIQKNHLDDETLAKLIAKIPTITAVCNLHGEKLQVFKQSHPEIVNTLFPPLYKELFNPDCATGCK
Procedure, shortened: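 In this TRANS-format test, human HepG2 cells express chimeric NR-Gal4 fusion proteins driving GAL4-UAS reporters. After 24 h dosing, reporter transcripts are measured by fluorescent RT-PCR/capillary electrophoresis, with DMSO as negative control.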

[10] = molecular target: Peroxisome proliferator-activated receptor gamma (Homo sapiens) (UniProt P37231); assay: ATG_PPARg_TRANS: Attagene TRANS-FACTORIAL HepG2 Assay for human Peroxisome Proliferator-activated Receptor-gamma (PPARg) (AID 2283007; active means hit-call score of the fitted dose curve at least 0.9, where 1 is the maximum)
Chain of Peroxisome proliferator-activated receptor gamma (Homo sapiens) (P37231 whole entry, looked up): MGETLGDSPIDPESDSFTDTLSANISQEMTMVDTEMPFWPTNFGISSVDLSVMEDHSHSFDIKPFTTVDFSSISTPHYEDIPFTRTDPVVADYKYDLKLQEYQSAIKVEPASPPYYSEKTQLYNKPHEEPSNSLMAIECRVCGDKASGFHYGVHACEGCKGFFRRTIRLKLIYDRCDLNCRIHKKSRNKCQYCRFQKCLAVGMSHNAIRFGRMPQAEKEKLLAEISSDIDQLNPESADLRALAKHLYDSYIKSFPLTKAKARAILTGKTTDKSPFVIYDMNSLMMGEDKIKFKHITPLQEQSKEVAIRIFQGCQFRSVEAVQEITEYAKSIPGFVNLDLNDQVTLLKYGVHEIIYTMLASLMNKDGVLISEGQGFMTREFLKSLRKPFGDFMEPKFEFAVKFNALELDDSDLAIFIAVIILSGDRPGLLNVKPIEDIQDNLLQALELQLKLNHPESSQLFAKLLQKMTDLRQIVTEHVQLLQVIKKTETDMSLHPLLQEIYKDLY
Procedure, shortened: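 Twenty-four hours after chemical dosing of transiently transfected HepG2 cells, isolated RNA was converted to cDNA, reporter sequences amplified and 6-FAM-labelled, then HpaI-digested and analysed by capillary electrophoresis. Signal increase against DMSO was fitted.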

[11] = molecular target: Nuclear receptor subfamily 1 group I member 2 (Homo sapiens) (UniProt O75469); assay: ATG_PXR_TRANS: Attagene TRANS-FACTORIAL HepG2 Assay for human Pregnane X Receptor (PXR) (AID 2283008; active means hit-call score of the fitted dose curve at least 0.9, where 1 is the maximum)
Chain of Nuclear receptor subfamily 1 group I member 2 (Homo sapiens) (O75469 whole entry, looked up, the tested form may be a part): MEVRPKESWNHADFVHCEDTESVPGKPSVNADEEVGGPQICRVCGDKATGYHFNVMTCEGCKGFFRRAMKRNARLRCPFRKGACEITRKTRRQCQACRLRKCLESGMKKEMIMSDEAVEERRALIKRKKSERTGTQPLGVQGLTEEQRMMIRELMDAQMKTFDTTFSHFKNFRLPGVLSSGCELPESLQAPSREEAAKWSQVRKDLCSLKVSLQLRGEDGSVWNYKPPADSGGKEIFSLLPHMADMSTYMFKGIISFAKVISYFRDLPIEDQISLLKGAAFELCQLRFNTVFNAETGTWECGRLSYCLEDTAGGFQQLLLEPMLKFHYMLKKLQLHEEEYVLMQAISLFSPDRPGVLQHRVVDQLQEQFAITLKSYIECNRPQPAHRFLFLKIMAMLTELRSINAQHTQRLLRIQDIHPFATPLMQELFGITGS
Procedure, shortened: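 Fluorescence intensity of FAM-labelled, HpaI-digested reporter amplicons, separated by capillary electrophoresis, quantifies induction. HepG2 cells with PXR-Gal4 trans-reporter system were exposed 24 h; DMSO defines baseline.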

[12] = molecular target: human Retinoic Acid Receptor beta (RARb), RARB (gene 5915) (UniProt P10826); assay: ATG_RARb_TRANS: Attagene TRANS-FACTORIAL HepG2 Assay for human Retinoic Acid Receptor beta (AID 2283004; active means hit-call score of the fitted dose curve at least 0.9, where 1 is the maximum)
Chain of human Retinoic Acid Receptor beta (RARb), RARB (gene 5915) (P10826 whole entry, looked up, the tested form may be a part): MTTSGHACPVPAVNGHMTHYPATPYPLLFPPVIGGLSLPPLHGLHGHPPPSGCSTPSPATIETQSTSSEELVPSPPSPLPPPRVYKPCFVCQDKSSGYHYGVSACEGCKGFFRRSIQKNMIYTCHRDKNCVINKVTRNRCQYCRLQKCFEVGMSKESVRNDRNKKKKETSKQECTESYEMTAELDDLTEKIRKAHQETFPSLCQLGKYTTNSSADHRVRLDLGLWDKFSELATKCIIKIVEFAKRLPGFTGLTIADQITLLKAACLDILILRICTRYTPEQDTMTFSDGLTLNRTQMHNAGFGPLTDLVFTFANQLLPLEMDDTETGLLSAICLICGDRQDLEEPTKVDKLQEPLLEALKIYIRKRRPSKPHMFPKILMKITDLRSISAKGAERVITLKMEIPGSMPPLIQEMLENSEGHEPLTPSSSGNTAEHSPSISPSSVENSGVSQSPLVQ
Procedure, shortened: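 HepG2 cells transiently transfected with multiplexed GAL4-UAS reporter units expressing chimeric NR–Gal4 fusions; 24 h compound exposure. Reporter mRNA quantified by RT-PCR, 6-FAM labelling, HpaI digestion and capillary electrophoresis; gain-of-signal fitted against DMSO baseline.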

[13] = molecular target: Retinoic acid receptor alpha (Homo sapiens) (UniProt P10276); assay: ATG_RARa_TRANS: Attagene TRANS-FACTORIAL HepG2 Assay for human Retinoic Acid Receptor alpha (RARa) (AID 2283005; active means hit-call score of the fitted dose curve at least 0.9, where 1 is the maximum)
Chain of Retinoic acid receptor alpha (Homo sapiens) (P10276 whole entry, looked up, the tested form may be a part): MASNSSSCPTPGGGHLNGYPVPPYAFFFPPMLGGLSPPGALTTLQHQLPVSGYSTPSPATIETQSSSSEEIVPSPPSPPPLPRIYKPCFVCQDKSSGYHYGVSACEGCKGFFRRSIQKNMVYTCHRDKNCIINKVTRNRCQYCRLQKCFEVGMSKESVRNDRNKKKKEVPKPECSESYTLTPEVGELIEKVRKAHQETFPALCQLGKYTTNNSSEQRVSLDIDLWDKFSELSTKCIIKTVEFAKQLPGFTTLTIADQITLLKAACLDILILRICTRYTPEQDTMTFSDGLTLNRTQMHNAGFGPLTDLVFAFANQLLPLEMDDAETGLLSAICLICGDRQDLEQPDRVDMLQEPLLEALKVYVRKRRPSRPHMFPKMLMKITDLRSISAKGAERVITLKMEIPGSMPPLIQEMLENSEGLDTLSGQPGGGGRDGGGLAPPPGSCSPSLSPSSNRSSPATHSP
Procedure, shortened: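 Reporter transcripts, measured by RT-PCR with fluorescent labeling and capillary electrophoresis after 24 h dosing, reflect activity of an exogenous human RARa–GAL4 fusion in transiently transfected HepG2. Fitted for increase relative to DMSO.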

[14] = molecular target: human Retinoic Acid Receptor gamma (RARg), RARG (gene 5916) (UniProt P13631); assay: ATG_RARg_TRANS: Attagene TRANS-FACTORIAL HepG2 Assay for human Retinoic Acid Receptor gamma (RARg) (AID 2283009; active means hit-call score of the fitted dose curve at least 0.9, where 1 is the maximum)
Chain of human Retinoic Acid Receptor gamma (RARg), RARG (gene 5916) (P13631 whole entry, looked up, the tested form may be a part): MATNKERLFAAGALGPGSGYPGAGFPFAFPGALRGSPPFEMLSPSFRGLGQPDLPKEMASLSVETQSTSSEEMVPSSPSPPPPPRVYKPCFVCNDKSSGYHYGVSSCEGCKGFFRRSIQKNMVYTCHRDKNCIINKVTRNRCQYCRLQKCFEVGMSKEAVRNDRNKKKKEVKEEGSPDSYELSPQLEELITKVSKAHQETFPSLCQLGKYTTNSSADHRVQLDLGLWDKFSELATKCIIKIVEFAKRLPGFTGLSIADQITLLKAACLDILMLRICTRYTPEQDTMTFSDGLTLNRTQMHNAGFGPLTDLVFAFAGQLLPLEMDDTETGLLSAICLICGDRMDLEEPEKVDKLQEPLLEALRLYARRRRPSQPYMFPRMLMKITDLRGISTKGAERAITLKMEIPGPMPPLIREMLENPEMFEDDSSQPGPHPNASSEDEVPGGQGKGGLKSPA
Procedure, shortened: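 HepG2, RARg-GAL4 TRANS system, 24 h exposure; reporter mRNA by RT-PCR + CE fluorescence; increase over DMSO.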

Measured: AC50

COCCOCCOCCOCCOCCO
not listed: [10] | [11] | [12] | [13] | [14]
inactive: all other assays above

C=CC(=O)NCOCC(C)C
inactive: [1] | [2] | [3] | [5] | [6] | [7] | [10]
active: [4] 54.6 µM

CN(C)CCOCCN(C)C
not listed: [10] | [12] | [13] | [14]
inactive: all other assays above

NC(=O)c1ccccc1Cl
inactive: [2] | [3] | [7] | [8] | [10] | [9]
active: [1] 61.6 µM | [4] 25.8 µM | [5] 55.1 µM | [6] 143 µM

CCCC/C=C\CCCCCCCCCC=O
not listed: [9] | [10] | [12] | [13] | [14]
inactive: all other assays above

C=CC(=O)OCC(O)COc1ccccc1 (stereo not given)
active: [3] 55.7 µM | [4] 26.2 µM | [7] 17.3 µM | [11] 61 µM
inactive: [1] | [2] | [5] | [6] | [8]

NC(N)=NC(=O)c1nc(Cl)c(N)nc1N
active: [4] 62.6 µM
not listed: [8] | [12] | [13] | [14]
inactive: all other assays above

C/C=C(\C)C(=O)OCc1ccccc1
not listed: [8] | [9] | [12] | [13] | [14]
inactive: all other assays above

C=C(C)C(=O)OCCOC(=O)CC(C)=O
not listed: [8] | [12] | [13] | [14]
inactive: all other assays above

c1ccc(CCCc2ccccn2)cc1
active: [10] 50.7 µM | [11] 18.6 µM
inactive: [1] | [2] | [3] | [4] | [5] | [6] | [7]

CCO[Si](CCCS)(OCC)OCC
not listed: [10] | [11] | [12] | [13] | [14]
inactive: all other assays above

Cc1ccc(S)cc1
active: [6] 65.1 µM | [10] 22.8 µM
not listed: [9] | [12] | [13] | [14]
inactive: all other assays above

c1cc(C(c2ccc(OCC3CO3)cc2)c2ccc(OCC3CO3)cc2)ccc1OCC1CO1 (stereo not given)
active: [1] 10.1 µM | [3] 100 µM | [5] 24.8 µM | [6] 11.8 µM
inactive: [2] | [4] | [7] | [8] | [11]

CC(C)C(C)(C)C(C)(C)C(C)(C)S
active: [10] 100 µM | [11] 4.47 µM
inactive: [1] | [2] | [3] | [4] | [5] | [6] | [8]

O=c1[nH]c(=O)n([C@H]2CCCO2)cc1F
inactive: [1] | [2] | [3] | [4] | [5] | [6] | [10]

CC1=CCC2C(C1)C2(C)C (stereo not given)
inactive: [1] | [2] | [5] | [6] | [8] | [10]
active: [3] 49.1 µM | [4] 48.8 µM

CN(C)CCCN
inactive: [1] | [2] | [3] | [4] | [5] | [6] | [10]

NC(=O)NC1NC(=O)NC1=O (stereo not given)
inactive: [1] | [2] | [3] | [4] | [5] | [6] | [7] | [11]

CCC(C)(O)CCC=C(C)C (stereo not given)
not listed: [7] | [10] | [12] | [13] | [14]
inactive: all other assays above

CSc1nnc(C(C)(C)C)c(=O)[nH]1
inactive: [1] | [2] | [3] | [4] | [5] | [6] | [7] | [11]

COc1ccc(Nc2ccccc2)c(C)c1
active: [3] 151 µM | [4] 79.9 µM | [10] 31.5 µM | [11] 11.1 µM
inactive: [1] | [2] | [5] | [6] | [8]

CCCCCCCCCOC(C)=O
inactive: [1] | [2] | [3] | [4] | [5] | [6] | [10] | [11]

CCCC(=O)C(C)=O
not listed: [8] | [10] | [12] | [13] | [14]
inactive: all other assays above

CCN(CC)CCOC(=O)c1ccc(N)cc1
not listed: [8] | [11] | [12] | [13] | [14]
inactive: all other assays above

C=CC[N+](C)(C)CC=C
not listed: [7] | [10]
inactive: all other assays above

C=CC(C)(C)O
inactive: [1] | [2] | [3] | [4] | [5] | [6] | [10] | [11]

CCCCc1ccc(N)cc1
inactive: [1] | [2] | [3] | [5] | [6] | [9]
active: [4] 27.2 µM | [7] 38.7 µM
